Inconclusive results are not listed. Calls of active or inactive are those of the source. Unless noted, the call rests on the fitted dose curve; in most records, active means well fitted curve in the direction sought with a large enough effect; inconclusive means small, poorly fitted or top-dose-only effect, or another doubt; inactive means no such curve, though single readings can be large; an effect the other way counts as inactive or inconclusive.
Experiments:
[1] = qHTS assay to identify small molecule inhibitors of chordoma cells - UCH-1 (AID 1259355); further: nearly all actives have a fitted effect of over 55% in size; further: potency means the concentration at half of the fitted maximal effect; series mostly up to about 46 µM
Method in brief: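 Screening used approved and investigational drugs in 15-point titration against 800 seeded cells per well. A fixed combination of auranofin with camptothecin, doxorubicin, rubitecan and topotecan followed compound addition, and growth was scored by CellTiter-Glo after 48hr.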

[2] = qHTS assay to identify small molecule inhibitors of chordoma cells - UCH-2 (AID 1259356); further: potency means the concentration at half of the fitted maximal effect
[3] = NS1 protein of Zika virus - qHTS assay to identify small molecule inhibitors in human HEK 293 cells (AID 1347053); further: series mostly up to about 46 µM; nearly all actives have a fitted effect of over 55% in size
Method in brief: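 TR-FRET signal from two anti-ZIKV NS1 antibodies quantified NS1 in HEK 293 cells 24 h after MR766 infection at MOI = 0.5; compounds were added 1 h before virus. Uninfected cells and infected cells defined the NS1 normalization range.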

[4] = qHTS of pediatric cancer cell lines to identify multiple opportunities for drug repurposing: Primary screen for TC32 cells (AID 1347089); further: nearly all actives have a fitted effect of over 60% in size; further: potency means the concentration at half of the fitted maximal effect
Method in brief: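 Luminescent ATP read-out (CellTiter-Glo) of metabolically active TC32 cells after 48 h exposure. Concentration-response curves came from 11-point (MIPE, 0.78 nM–46 µM) or 8-point (NPC, 0.59 nM–46 µM) primary titrations; follow-up used 11 points.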

[5] = qHTS of pediatric cancer cell lines to identify multiple opportunities for drug repurposing: Primary screen for DAOY cells (AID 1347090); further: nearly all actives have a fitted effect of over 55% in size; further: potency means the concentration at half of the fitted maximal effect
Method in brief: (§1)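 Viability measured as metabolically active cells via CellTiter-Glo luminescence following 48 hours of compound exposure, 11-point dilutions in confirmatory testing. 500-1,000 cells/well plated 5 hours before dosing; controls were DMSO and 2.3 µM bortezomib.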

[6] = qHTS of pediatric cancer cell lines to identify multiple opportunities for drug repurposing: Primary screen for SJ-GBM2 cells (AID 1347091); further: potency means the concentration at half of the fitted maximal effect
Method in brief: as §1

[7] = qHTS of pediatric cancer cell lines to identify multiple opportunities for drug repurposing: Primary screen for A673 cells (AID 1347092); further: nearly all actives have a fitted effect of over 45% in size; further: potency means the concentration at half of the fitted maximal effect
Method in brief: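 Cell viability of A673 measured by CellTiter-Glo ATP luminescence after 48 hours compound exposure. Dilution series spanned 0.78 nM to 46 µM (MIPE, 11-point) or 0.59 nM to 46 µM (NPC, 8-point); bortezomib 2.3 uM positive control.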

[8] = qHTS of pediatric cancer cell lines to identify multiple opportunities for drug repurposing: Primary screen for SK-N-MC cells (AID 1347093); further: potency means the concentration at half of the fitted maximal effect
Method in brief: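 Metabolically active cells were quantified by ATP-dependent luminescence (CellTiter-Glo, 15 min at room temperature) following 48 h treatment. Cells had been plated at 500-1,000 per well and settled for 5 h beforehand.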

[9] = qHTS of pediatric cancer cell lines to identify multiple opportunities for drug repurposing: Primary screen for BT-37 cells (AID 1347094); further: potency means the concentration at half of the fitted maximal effect
Method in brief: (§2)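 Readout: CellTiter-Glo luminescence, 48 h treatment. Controls DMSO (neutral) and bortezomib 2.3 µM final (positive). Potency and efficacy taken from primary-screen concentration-response curves.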

[10] = qHTS of pediatric cancer cell lines to identify multiple opportunities for drug repurposing: Primary screen for NB-EBc1 cells (AID 1347095); further: potency means the concentration at half of the fitted maximal effect
Method in brief: as §2

[11] = P-glycoprotein substrates identified in KB-8-5-11 adenocarcinoma cell line, qHTS therapeutic library screen (AID 1346987); further: nearly all actives have a fitted effect of over 65% in size; further: potency means the concentration at half of the fitted maximal effect
Method in brief: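 Human cervical adenocarcinoma KB-8-5-11 cells, selected in colchicine to over-express P-gp and assayed without it, were exposed for 72 h to titrated compounds. An ATP-based luminescent viability signal gave AC50.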

[12] = qHTS of pediatric cancer cell lines to identify multiple opportunities for drug repurposing: Primary screen for U-2 OS cells (AID 1347096); further: nearly all actives have a fitted effect of over 50% in size; further: potency means the concentration at half of the fitted maximal effect
Method in brief: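 Viability after 48 h compound treatment at 37C, 500-1,000 cells/well, read as ATP luminescence with CellTiter-Glo. Primary screens used 11-point (MIPE, 0.78 nM-46 µM) or 8-point (NPC, 0.59 nM-46 µM) final concentrations; follow-up screens used 11-point dilutions.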

[13] = Natriuretic polypeptide receptor (hNpr1) antagonism - Pilot counterscreen GloSensor control cell line (AID 1347045; calls by dose curve; further: series mostly up to about 38 µM)
Method in brief: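 The SNP-driven cGMP luminescence signal (50 uM, 20 min, room temperature) was measured in GloSensor HEK293 control cells. Compounds were tested as a LOPAC titration series and preincubated for 30-50 min.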

[14] = biological target: Atrial natriuretic peptide receptor 1 (Homo sapiens) (UniProt P16066); assay: Natriuretic polypeptide receptor (hNpr1) antagonism - Pilot screen (AID 1347049; calls by dose curve;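 further: agonist-evoked cGMP luminescence read 20 min after hNppA addition; series mostly up to about 58 µM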)
Method in brief: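 cGMP-sensor HEK293/hNpr1 cells, 1500/well, plated overnight at 37C. 2% GloSensor reagent, 2 h RT. Compound (23 nL pin transfer) 30 min RT, baseline luminescence pre-read. 0.1 nM hNppA, 20 min RT, post-read.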

[15] = biological target: Atrial natriuretic peptide receptor 2 (Homo sapiens) (UniProt P20594); assay: Natriuretic polypeptide receptor (hNpr2) antagonism - Pilot subtype selectivity assay (AID 1347050; calls by dose curve)
Method in brief: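 Luminescence from a genetically encoded cGMP luciferase biosensor in hNpr2-expressing HEK293 cells is read before and 20 min after adding 1 nM hNppC. Test compounds, in interplate 1:5 titrations, are added 30-50 min ahead of the agonist.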

[16] = biological target: T1, Tyrosine-protein phosphatase non-receptor type substrate 1 (Homo sapiens) + Leukocyte surface antigen CD47 (Homo sapiens) (UniProt P78324+Q08722); assay: CD47-SIRPalpha protein protein interaction - LANCE assay qHTS validation (AID 1347057; active means well fitted curve in the direction sought with a large enough effect in the signal ratio, with a control signal flat, not every such curve was filed as active; the % refers to the signal ratio; further: series mostly up to about 38 µM)
Method in brief: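 Inhibition of soluble CD47/SIRPalpha ectodomain association by titrated compounds, measured as 665/615 nm time-resolved FRET ratio after sequential 30 min room-temperature incubations.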

[17] = biological target: T1, Tyrosine-protein phosphatase non-receptor type substrate 1 (Homo sapiens) + Leukocyte surface antigen CD47 (Homo sapiens); assay: CD47-SIRPalpha protein protein interaction - HTRF assay qHTS validation (AID 1347058; active means well fitted curve in the direction sought with a large enough effect in the signal ratio, not every such curve was filed as active; the % refers to the signal ratio; further: series mostly up to about 38 µM)
Method in brief: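 Soluble extracellular domains (6His-CD47, Avi-tag-biotinylated SIRPalpha) in PBS pH 7.4 with 0.05% IGEPAL CA-630. Compounds were preincubated 30 min at RT with CD47 and anti-His-Eu, then SIRPalpha and SAV-XL665 were added. TR-FRET 665/615 ratio.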

[18] = biological target: T1, Tyrosine-protein phosphatase non-receptor type substrate 1 (Homo sapiens) + Leukocyte surface antigen CD47 (Homo sapiens); assay: CD47-SIRPalpha protein protein interaction - Alpha assay qHTS validation (AID 1347059);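 further: bead proximity luminescence from CD47 binding SIRPalpha after compound preincubation with SIRPalpha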
Method in brief: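 SIRPalpha-biotin 25 nM + cpd, 30 min RT, dark; add CD47-His 12.5 nM, 30 min; add Ni-NTA/SAV beads 10 ug/mL, 30 min; AlphaScreen. Buffer PBS pH 7.4 + 0.05% IGEPAL CA-630. Non-biotinylated SIRPalpha as control inhibitor.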

[19] = biological target: Parathyroid hormone/parathyroid hormone-related peptide receptor (Homo sapiens) (UniProt Q03431); assay: qHTS for PTHR1 Agonists: Optimization Screen against the NCGC LOPAC library (AID 1347079);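 further: GloSensor cAMP luminescence in HEK-293 GP2 cells expressing human PTHR1 with IBMX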
Method in brief: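 Signal increase flags agonism. GP2 cells, derived from HEK-293, express human PTHR1 and a GloSensor cAMP construct.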

Measured: Potency

T1 sequence (P78324 whole entry, looked up, the tested form may be a part): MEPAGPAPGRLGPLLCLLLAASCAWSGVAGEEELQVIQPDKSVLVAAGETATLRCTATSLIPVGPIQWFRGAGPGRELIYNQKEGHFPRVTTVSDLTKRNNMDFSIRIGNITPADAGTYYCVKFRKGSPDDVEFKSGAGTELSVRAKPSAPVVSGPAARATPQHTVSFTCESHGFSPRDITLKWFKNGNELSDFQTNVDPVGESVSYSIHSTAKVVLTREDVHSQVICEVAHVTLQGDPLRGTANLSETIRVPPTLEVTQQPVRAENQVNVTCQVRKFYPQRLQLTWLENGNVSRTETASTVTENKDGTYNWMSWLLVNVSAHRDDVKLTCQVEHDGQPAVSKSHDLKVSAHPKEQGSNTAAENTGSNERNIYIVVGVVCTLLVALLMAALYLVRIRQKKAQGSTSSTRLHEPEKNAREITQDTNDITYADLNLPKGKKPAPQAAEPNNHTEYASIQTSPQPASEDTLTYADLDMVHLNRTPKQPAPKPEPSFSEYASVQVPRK
T1 sequence (Q08722 whole entry, looked up, the tested form may be a part): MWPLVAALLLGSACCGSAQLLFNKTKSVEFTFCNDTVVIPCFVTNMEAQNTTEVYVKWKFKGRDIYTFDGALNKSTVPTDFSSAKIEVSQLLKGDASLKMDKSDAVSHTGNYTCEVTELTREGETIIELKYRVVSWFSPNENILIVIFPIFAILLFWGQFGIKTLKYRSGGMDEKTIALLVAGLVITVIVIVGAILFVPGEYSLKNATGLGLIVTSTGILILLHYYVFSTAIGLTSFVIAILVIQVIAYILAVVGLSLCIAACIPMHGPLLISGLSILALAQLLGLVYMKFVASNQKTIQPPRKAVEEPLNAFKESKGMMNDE
Sequence of Atrial natriuretic peptide receptor 2 (Homo sapiens) (P20594 whole entry, looked up): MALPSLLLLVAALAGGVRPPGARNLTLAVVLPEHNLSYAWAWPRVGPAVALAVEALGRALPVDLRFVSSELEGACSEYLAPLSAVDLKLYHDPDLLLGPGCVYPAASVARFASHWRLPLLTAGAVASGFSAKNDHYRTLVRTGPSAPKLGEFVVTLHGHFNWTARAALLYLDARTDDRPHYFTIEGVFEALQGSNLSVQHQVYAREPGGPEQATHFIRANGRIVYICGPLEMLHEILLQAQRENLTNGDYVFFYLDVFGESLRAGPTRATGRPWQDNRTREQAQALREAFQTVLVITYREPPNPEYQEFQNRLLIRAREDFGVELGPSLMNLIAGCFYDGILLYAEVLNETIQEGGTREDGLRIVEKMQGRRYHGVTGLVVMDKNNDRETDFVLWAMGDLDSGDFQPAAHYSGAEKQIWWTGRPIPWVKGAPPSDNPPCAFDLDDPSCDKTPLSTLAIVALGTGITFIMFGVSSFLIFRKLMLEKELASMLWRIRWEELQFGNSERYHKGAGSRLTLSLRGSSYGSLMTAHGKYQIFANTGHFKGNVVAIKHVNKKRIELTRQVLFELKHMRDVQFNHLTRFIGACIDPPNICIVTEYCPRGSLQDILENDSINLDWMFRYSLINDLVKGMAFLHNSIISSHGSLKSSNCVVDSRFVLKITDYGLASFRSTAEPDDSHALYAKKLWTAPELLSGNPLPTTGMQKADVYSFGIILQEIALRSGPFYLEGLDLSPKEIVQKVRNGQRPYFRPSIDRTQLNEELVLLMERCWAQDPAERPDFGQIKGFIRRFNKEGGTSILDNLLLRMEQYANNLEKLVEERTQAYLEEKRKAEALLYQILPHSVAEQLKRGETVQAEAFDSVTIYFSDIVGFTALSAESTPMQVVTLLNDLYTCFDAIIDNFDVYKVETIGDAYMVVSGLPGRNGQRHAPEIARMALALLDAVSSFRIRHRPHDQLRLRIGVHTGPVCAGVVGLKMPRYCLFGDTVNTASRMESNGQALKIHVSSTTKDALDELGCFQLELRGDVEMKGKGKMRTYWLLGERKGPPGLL
Sequence of Atrial natriuretic peptide receptor 1 (Homo sapiens) (P16066 whole entry, looked up): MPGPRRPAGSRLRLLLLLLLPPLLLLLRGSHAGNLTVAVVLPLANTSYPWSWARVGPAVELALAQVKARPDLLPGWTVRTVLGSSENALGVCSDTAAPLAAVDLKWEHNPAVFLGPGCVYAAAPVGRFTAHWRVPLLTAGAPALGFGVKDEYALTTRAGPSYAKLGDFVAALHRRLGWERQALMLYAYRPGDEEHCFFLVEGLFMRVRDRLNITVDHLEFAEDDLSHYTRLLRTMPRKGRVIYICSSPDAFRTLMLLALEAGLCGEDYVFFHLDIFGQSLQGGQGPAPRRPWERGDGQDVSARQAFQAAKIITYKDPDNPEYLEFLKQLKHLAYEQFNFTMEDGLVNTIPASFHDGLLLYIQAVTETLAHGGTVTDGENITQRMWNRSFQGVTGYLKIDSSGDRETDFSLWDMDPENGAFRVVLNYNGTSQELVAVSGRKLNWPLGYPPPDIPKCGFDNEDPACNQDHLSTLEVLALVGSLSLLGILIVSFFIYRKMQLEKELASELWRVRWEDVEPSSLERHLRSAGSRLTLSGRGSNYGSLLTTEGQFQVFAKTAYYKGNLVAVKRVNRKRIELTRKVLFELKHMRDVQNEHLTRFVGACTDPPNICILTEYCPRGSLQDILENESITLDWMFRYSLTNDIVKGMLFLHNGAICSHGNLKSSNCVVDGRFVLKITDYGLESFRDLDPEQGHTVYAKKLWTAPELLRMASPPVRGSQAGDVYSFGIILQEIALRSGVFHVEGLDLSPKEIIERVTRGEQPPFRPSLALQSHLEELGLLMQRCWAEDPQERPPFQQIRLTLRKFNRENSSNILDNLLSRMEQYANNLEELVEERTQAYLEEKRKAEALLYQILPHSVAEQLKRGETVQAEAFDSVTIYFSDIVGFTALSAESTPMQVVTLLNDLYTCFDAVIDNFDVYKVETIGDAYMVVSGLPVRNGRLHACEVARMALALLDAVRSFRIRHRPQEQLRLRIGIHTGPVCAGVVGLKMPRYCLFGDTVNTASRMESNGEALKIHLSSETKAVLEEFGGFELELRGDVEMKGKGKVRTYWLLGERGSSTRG
Sequence of Parathyroid hormone/parathyroid hormone-related peptide receptor (Homo sapiens) (Q03431 whole entry, looked up): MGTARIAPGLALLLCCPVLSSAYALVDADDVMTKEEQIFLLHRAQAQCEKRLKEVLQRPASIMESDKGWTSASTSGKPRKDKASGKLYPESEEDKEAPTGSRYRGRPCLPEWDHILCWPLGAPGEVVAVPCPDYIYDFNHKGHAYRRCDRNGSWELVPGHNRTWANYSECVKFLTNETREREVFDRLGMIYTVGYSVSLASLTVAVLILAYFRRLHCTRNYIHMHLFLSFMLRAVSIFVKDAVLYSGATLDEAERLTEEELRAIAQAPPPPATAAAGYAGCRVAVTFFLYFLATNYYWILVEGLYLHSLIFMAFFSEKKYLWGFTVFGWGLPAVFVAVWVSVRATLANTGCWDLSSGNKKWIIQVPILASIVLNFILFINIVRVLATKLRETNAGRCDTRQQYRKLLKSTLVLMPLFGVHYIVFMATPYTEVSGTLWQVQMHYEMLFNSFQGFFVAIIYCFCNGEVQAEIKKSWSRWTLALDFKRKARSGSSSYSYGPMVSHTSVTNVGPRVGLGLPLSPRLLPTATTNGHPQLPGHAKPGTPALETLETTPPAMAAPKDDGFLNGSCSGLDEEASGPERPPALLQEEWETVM

N#C/C(=C1\SCC(c2ccccc2Cl)S1)n1ccnc1 (stereo not given)
inactive: [1] | [2] | [3] | [4] | [5] | [6] | [7] | [8] | [9] | [10]

CCCCc1cc2ccccc2c(OCCN(C)C)n1
inactive: [1] | [2] | [3] | [4] | [5] | [6] | [7] | [10]

NC(N)=NN=C(/C=C/c1ccc([N+](=O)[O-])o1)/C=C/c1ccc([N+](=O)[O-])o1
active: [1] 10 µM | [2] 16.4 µM | [11] 4.61 µM | [4] 6.64 µM | [5] 10.6 µM | [7] 1.06 µM | [9] 11 µM | [10] 5.31 µM

O=C(Oc1cccc2cccnc12)c1ccccc1
active: [4] 1.67 µM | [7] 0.001 µM | [8] 9.44 µM
inactive: [1] | [2] | [11] | [9]

CCN1CCCC(OC(=O)C(c2ccccc2)c2ccccc2)C1 (stereo not given)
inactive: [1] | [2] | [3] | [4] | [5] | [6] | [7] | [8] | [9] | [12]

COc1ccc(CN(CCN(C)C)c2ncccn2)cc1
not listed: [11] | [13] | [14] | [15] | [16] | [17] | [18] | [19]
inactive: all other assays above

CCN(CC)CCOc1ccccc1C(=O)CCc1ccccc1
inactive: [1] | [2] | [3] | [4] | [5] | [6] | [7] | [8] | [9] | [10]

CCCCCCCCCCCCCCC[C@H](O)[C@@H](N)CO
inactive: [1] | [2] | [3] | [4] | [5] | [6] | [7] | [8] | [9] | [12]

CCCCNC(=O)NS(=O)(=O)c1ccc(N)cc1
inactive: [1] | [2] | [11] | [4] | [5] | [7] | [8] | [9] | [10] | [12]

CC(=O)O[C@]1(C(C)=O)CC[C@H]2[C@@H]3C=C(C)C4=CC(=O)CC[C@]4(C)[C@H]3CC[C@@]21C
not listed: [11] | [13] | [14] | [15] | [16] | [17] | [18] | [19]
inactive: all other assays above

O=C1OC2(c3ccccc31)c1cc(Br)c(O)c(Br)c1Oc1c2cc(Br)c(O)c1Br
inactive: [1] | [2] | [11] | [4] | [5] | [6] | [7] | [9] | [12]

C[C@@]12C(=O)OC(=O)[C@]1(C)C1CCC2O1
active: [1] 0.501 µM | [2] 0.698 µM | [11] 3.12 µM | [4] 6.64 µM | [5] 3.35 µM | [7] 6.68 µM | [8] 2.37 µM | [10] 2.37 µM | [12] 3.35 µM

Cc1ccc(-c2ncc(Cl)cc2-c2ccc(S(C)(=O)=O)cc2)cn1
inactive: [1] | [2] | [3] | [4] | [5] | [6] | [7] | [8] | [9] | [12]

COC(=O)C(c1ccccc1Cl)N1CCc2sccc2C1 (stereo not given)
inactive: [1] | [2] | [3] | [4] | [5] | [6] | [7] | [8] | [9] | [12]

O=C1OC(CN2CCOCC2)CN1/N=C/c1ccc([N+](=O)[O-])o1 (stereo not given)
inactive: [1] | [2] | [11] | [4] | [5] | [6] | [8] | [9] | [10] | [12]

CCCCC(CC)COC(=O)/C=C/c1ccc(OC)cc1 (stereo not given)
inactive: [1] | [2] | [11] | [4] | [5] | [6] | [8] | [9] | [10] | [12]

OC(C#CCN1CCCC1)(c1ccccc1)c1ccccc1
not listed: [11] | [13] | [14] | [15] | [16] | [17] | [18] | [19]
inactive: all other assays above

CN(Cc1ccc(C(C)(C)C)cc1)Cc1cccc2ccccc12
inactive: [1] | [2] | [11] | [4] | [5] | [6] | [7] | [9] | [12]

CN1CCN(c2cc3c(cc2F)c(=O)c(C(=O)O)cn3-c2ccc(F)cc2)CC1
not listed: [11] | [13] | [14] | [15] | [16] | [17] | [18] | [19]
inactive: all other assays above

CCCCCCCCNC(C)C(O)c1ccc(SC(C)C)cc1 (stereo not given)
active: [1] 35.5 µM | [11] 11.6 µM | [8] 16.8 µM | [9] 27.6 µM
inactive: [2] | [4]

Cc1cn([C@H]2C[C@H](F)[C@@H](CO)O2)c(=O)[nH]c1=O
inactive: [1] | [2] | [11] | [4] | [5] | [7] | [12]

COc1ccccc1N1CCN(CCCCNC(=O)c2ccc(-c3ccc(C(C)=O)cc3)cc2)CC1
inactive: [1] | [2] | [3] | [4] | [5] | [6] | [7] | [8] | [9] | [12]

CCCCNc1ccc(C(=O)OCCOCCOCCOCCOCCOCCOCCOCCOCCOC)cc1
inactive: [1] | [2] | [3] | [4] | [5] | [6] | [8] | [10]

c1ccc(-c2nc[nH]c2-c2ccccc2)cc1
inactive: [1] | [2] | [3] | [4] | [5] | [7] | [8] | [9] | [10] | [12]

CC(C)=CCOc1ccc(/C=C/C(=O)c2ccc(OCC=C(C)C)cc2OCC(=O)O)cc1
active: [8] 21.1 µM
inactive: [1] | [2] | [3] | [4] | [9] | [12]

C#C[C@]1(OC(C)=O)CC[C@H]2[C@@H]3CCC4=C/C(=N/O)CC[C@@H]4[C@H]3CC[C@@]21CC
active: [11] 6.51 µM
inactive: [1]

CC[C@H](c1ccc(O)cc1)[C@@H](CC)c1ccc(O)cc1
active: [6] 3.35 µM
inactive: [1] | [2] | [3]

C[C@]12CCC(=O)C=C1C=C[C@@H]1[C@@H]2CC[C@@]2(C)[C@H]1CC[C@@]21CCC(=O)O1
inactive: [1] | [2] | [3] | [4] | [6] | [9] | [10] | [12]

Oc1ccc(Cl)cc1Cc1cc(Cl)ccc1O
inactive: [1] | [2] | [3]
active: [5] 21.1 µM | [9] 19.5 µM

COc1cc(N)c(Cl)cc1C(=O)NC1CCN(Cc2ccccc2)CC1
inactive: [1] | [2] | [3] | [4] | [5] | [8] | [9] | [10] | [12]

CN=C(N)NCCC[C@H](N)C(=O)O
inactive: [1] | [11] | [13] | [14] | [15] | [3] | [16] | [17] | [18] | [19]

CN1CCN(CCC(=O)N2c3ccccc3Sc3ccc(C(F)(F)F)cc32)CC1
active: [8] 29.9 µM
inactive: [1] | [2] | [4] | [5] | [12]

CCN(CC)CCNc1ccc(CO)c2sc3ccccc3c(=O)c12
inactive: [1]
active: [2] 25.9 µM | [8] 21.1 µM | [9] 17.4 µM

Source: PubChem BioAssay (NCATS)
